Source: ChEMBL document CHEMBL4296182, “CO-ADD screening of NIH NCI Diversity Set V”
For part of these data: Measured potencies and affinities stand elsewhere.

Columns and labels:
Staphylococcus aureus = experiment: Antibacterial activity against Staphylococcus aureus MRSA ATCC 43300 (CO-ADD:GP_020); MIC in CAMBH media using NBS plates, by Resazurin F(560/590); type: functional; conditions: Concentration 20 uM, ASSAY_TEST Inhibition of Bacterial Growth, detection method Resazurin, Fluorescence (ex560/em590), MEDIA CAMHB, plate type 384well, CORNING #3640, time 18 hr
Acinetobacter baumannii = experiment: Antibacterial activity against Acinetobacter baumannii ATCC 19606 (CO-ADD:GN_034); MIC in CAMBH media using NBS plates, by Resazurin F(560/590); type: functional; conditions: Concentration 20 uM, ASSAY_TEST Inhibition of Bacterial Growth, detection method Resazurin, Fluorescence (ex560/em590), MEDIA CAMHB, plate type 384well, CORNING #3640, time 18 hr
Escherichia coli = experiment: Antibacterial activity against Escherichia coli ATCC 25922 (CO-ADD:GN_001); MIC in CAMBH media using NBS plates, by Resazurin F(560/590); type: functional; conditions: Concentration 20 uM, ASSAY_TEST Inhibition of Bacterial Growth, detection method Resazurin, Fluorescence (ex560/em590), MEDIA CAMHB, plate type 384well, CORNING #3640, time 18 hr
Klebsiella pneumoniae = conditions: Concentration 20 uM; ASSAY_TEST Inhibition of Bacterial Growth; detection method Absorption (OD600); MEDIA CAMHB; plate type 384well; NBS; CORNING #3640; time 18 hr
Candida albicans = conditions: 20 µM
Cryptococcus neoformans = conditions: Concentration 20 uM; ASSAY_TEST Inhibition of Fungal Growth; detection method Resazurin; Absorption (OD600-OD570); plate type 384well; NBS; CORNING #3640

SMILES | Inhibition (Staphylococcus aureus) [%] | Inhibition (Acinetobacter baumannii) [%] | Inhibition (Escherichia coli) [%] | Inhibition (Klebsiella pneumoniae) [%] | Inhibition (Candida albicans) [%] | Inhibition (Cryptococcus neoformans) [%]
C=CCCC1(C2=CCCCC2)C(=O)NC(=O)NC1=O | 0.11 | -12.21 | 7.91 | 12.33 | 3.67 | -8.53
COc1cccc2c1C(=O)c1c(O)c3c(c(O)c1C2=O)C[C@@](O)(/C(C)=N\O)C[C@@H]3OC1CC(N)C(O)C(C)O1.Cl (stereo partly drawn) | -16.23 | -1.97 | 2.23 | 11.93 | -6.16 | -5.57
O=C(Nc1ccc(F)cc1)Oc1cccnc1O | 10.32 | 2.12 | 1.72 | 11.14 | 5.85 | -4.36
C/C=C/CC1(CC)C(=O)NC(=S)NC1=O | -2.18 | -12.12 | -2.34 | 1.47 | 1.14 | 0.11
CCCC(=O)N(C)C1=Nc2ccc(Cl)cc2C(c2ccccc2)=[N+]([O-])C1 | 11.96 | 1.65 | -7.17 | 24.44 | 4.49 | -4.22
CCOP(=O)(OCC)/C(C#N)=C/c1ccc(Br)cc1 | 9.27 | 13.14 | 8.82 | 9.61 | 2.02 | -11.15
CC(C)CC(NC=O)C(=O)O.COc1cc2c(cc1OC)C13CCN4CC5=CCOC6CC(=O)N2C1C6C5CC43 (stereo not drawn) | 7.19 | -2.08 | 1.33 | 12.71 | -1.26 | -3.45
CCN(CC)c1ccc(C=C2C(=O)NC(=S)NC2=O)cc1 | -20.45 | -4.05 | -18.35 | 3.93 | 19.4 | 12.5
CC(C)(C)c1cc(C=C(C#N)C#N)cc(C(C)(C)C)c1O [TYRPHOSTIN A9] | -5.13 | -9.85 | 13.03 | 23.47 | 14.2 | 6.62
COc1ccc2c3c1O[C@H]1C[C@@H](O)C=C[C@@]31CCN(C)C2 [GALANTAMINE] | 2.8 | 5.17 | -15.55 | 17.41 | 7.99 | 22.63
COc1c(OP2(=S)OCC(C)(C)CO2)cnn(C2CCCCC2)c1=O | 22.66 | -7.99 | 17.33 | 10.42 | -1.61 | -6
O=P(OC1=CCCCC1)(c1ccccc1)c1ccccc1 | 2.77 | -7.09 | 6.17 | 9.43 | 4.11 | -2.72
CC(C)NC1C2CCC(CC2)C1(O)c1ccc(Cl)c(Cl)c1.CS(=O)(=O)O (stereo not drawn) | 8.47 | -0.12 | 14.13 | 12.75 | 0.41 | -1.76
CN1CCN(c2nc(N)c(Br)c(Cl)n2)CC1 | 8.04 | 10.68 | 2.4 | 16.05 | 2.84 | -7.43
N#CC(C#N)=Cc1ccc(C=C(C#N)C#N)cc1 | -4.05 | -13.9 | 2.09 | 11.67 | 36.5 | -3.4
Cc1nccc2c1[nH]c1cc(O)ccc12 | 18.39 | -8.06 | 7.41 | 20.45 | 2.57 | -8.88
Cc1ccccc1-n1c(/C=C\c2ccccn2)nc2ccccc2c1=O | -4.95 | -2.79 | 7.76 | 14.95 | 5.08 | -6.01
CCOC(=O)c1ccc2nc(-c3ccc(S(=O)(=O)F)cc3)cc(O)c2c1 | 10.74 | 13.99 | 0.41 | 7.81 | 1.06 | -10.46
C=CCN1CC[C@]23c4c5ccc(O)c4O[C@H]2C(=O)CC[C@@]3(O)[C@H]1C5 [NALOXONE] | 11.42 | -13 | 1.67 | – | – | –
Cc1ccc(N2C(=O)C(=CN)C(=O)N(c3ccc(C)cc3)C2=O)cc1 | 17.58 | 4.93 | 4.14 | 11.65 | -1.3 | -7.68
O=C1N[C@H]2[C@H](O)[C@H](O)[C@@H](O)[C@H](O)[C@@H]2c2cc3c(c(O)c21)OCO3 [PANCRATISTATIN] | 12.72 | 6.17 | 0.6 | 1.56 | 0.06 | -14.69
CC12CCC3C(CC=C4CC(O)CCC43C)C1C/C(=C\N1CCCC1)C2=O (stereo not drawn) | 1.08 | 21.07 | 1.6 | 23.67 | -3.81 | -14.08
CN1CCc2cc3c(cc2C1)OCO3 | -5.07 | -14.77 | 11.12 | 3.04 | 1.35 | -8.47
O=C1CCCN1CC#CCN1CCCC1 [OXOTREMORINE] | -8.85 | 7.42 | 9.1 | 1.39 | 0.18 | -12.14
C1CC2NCCC3NCCC(N1)N32 (stereo not drawn) | 9.55 | -9.44 | 11.78 | 14.06 | -0.83 | -3.22
O=C(O)CCCC[C@@H]1SC[C@@H]2NC(=O)N[C@@H]21 [BIOTIN] | 10.18 | -16.1 | 8.51 | 5.79 | 1.63 | -9.23
